For 85 molecules, outcome results are on record in PubChem BioAssay AID588345 (Broad Institute, 2011).

Screen size: about 1,300 compounds; about 850 (65%) were called active. Roughly 1% stayed inconclusive and do not appear here. The rule behind the calls is not given here. The set was probably picked from earlier hits. The list is a sample of the results. Results with a measured potency or affinity are listed apart.

This test deals with Dual specificity tyrosine-phosphorylation-regulated kinase 1A (Rattus norvegicus) (UniProt Q63470). Description: Dyrk1A enzyme activity inhibition – biochemical, cherry-pick, plate reader, 2124-01, dose response (AID 588345). The following applies: Dyrk1A kinase biochemical assay; series mostly up to 12 µM.
`COc1cccc(C(=O)c2sc(NC(C)C)nc2N)c1`: the result was inactive.

Regarding `O=C1CC(c2ccc(S(=O)(=O)NC3CC3)cc2)CN1` (stereo not given), the result was inactive.

In the case of `CNC(=O)c1cc2c(s1)-c1ccccc1CC2`, the outcome was inactive.

Take `Cn1c2ccccc2c2cc(/C=N/NC(=O)c3cc(O)ccc3O)ccc21`: the call was inactive.

Turning to `Cc1ccnc(NC(=O)c2cccc(S(=O)(=O)N3CCN(c4ccccc4)CC3)c2)c1`, the result was inactive.

Take `COc1ccc(-n2c(Cn3c(=O)sc4ccccc43)nnc2SCC(=O)N2CCOCC2)cc1`: the outcome was inactive.

As for `c1ccc(-c2csc3nnc(SCc4ccc5c(c4)OCO5)n23)cc1`, the call was inactive.

Turning to `COc1ccc2c(c1)C(=NN)c1cc(OC)ccc1-2`, the call was inactive.

As for `CC(C)NC(=O)Nc1cccc2c1O[C@H](CN(C)C(=O)NC1CCCCC1)[C@H](C)CN([C@H](C)CO)C2=O`, the molecule was called inactive.

As to `CC(C)C[C@H]1COCCS(=O)(=O)N1Cc1cccc(Cl)c1`, the molecule was called inactive.

Take `CC(=O)C1C(c2ccc(Cl)cc2)NC(=O)NC1(O)C(F)(F)F` (stereo not given): the call was inactive.

With `Cn1c(C(=O)N2CCCC2)cc2c(=O)n(C)c3ccccc3c21`, the outcome was inactive.

With `Fc1ccc(-c2nnc3sc(C4COc5ccccc5O4)nn23)cc1` (stereo not given), the molecule was classed as inactive.

As to `NC(=O)c1cc2ccccc2oc1=NCc1ccccc1`, the call was inactive.

For `Nc1c(C(=O)NCc2ccccc2)nnn1Cc1ccccc1`, the molecule was called inactive.

Consider `S=c1[nH]cc(-c2ccc(Cl)cc2)n1Cc1ccccc1`, for which the call was inactive.

With `C=C(C)Cn1c(N2CCN(CC)CC2)nc2c1c(=O)[nH]c(=O)n2C`, the molecule was classed as inactive.

With `COCCCn1c(SCC(=O)NC2CCCCC2)nnc1-c1ccncc1`, the molecule was classed as inactive.

With `CCNc1nc(N)nc(-c2cc(Cl)ccc2O)n1`, the call was inactive.

Regarding `Nc1nc(N)nc(-c2ccc(Cl)c(Cl)c2)n1`, the outcome was inactive.

As for `Cc1cccc(NC(=O)c2cnc3sccn3c2=O)n1`, the call was inactive.

Take `O=C(Nc1ccc(Cl)c(Cl)c1)OCc1cnc(Cl)s1`: the molecule was classed as inactive.

`Cc1cc(O)c2c(c1)C(=O)c1cc(O)cc(O)c1C2=O`: the molecule was called inactive.

Take `CC1CCN(c2ncnc3nc[nH]c23)CC1`: the molecule was classed as inactive.

In the case of `O=C(c1cccc2c1-c1ccccc1/C2=N/O)N1CCCCC1`, the molecule was called inactive.

On to `NC(=O)N/N=C1\c2ccccc2-c2c(C(N)=O)cccc21`, for which the molecule was called inactive.

As for `CCOC(=O)c1cnc2ccc(C)cc2c1Nc1ccc(N2CCOCC2)cc1`, the molecule was called inactive.

Take `N#Cc1c(=O)c2nc(NCCCO)ncc2n2c(=O)c3ccccc3[nH]c12`: the result was inactive.

As for `O=C(NNC1=C(C(=O)C(F)(F)F)CCC1)c1ccccc1O`, the outcome was inactive.

For the molecule `c1csc(CNc2ncnc3ccc(-c4ccoc4)cc23)c1`, the result was inactive.

Consider `N#CCSc1nc(Nc2ccc3c(c2)OCO3)c2ccccc2n1`, for which the molecule was called inactive.

As to `c1cncc(-c2nc(NCc3ccco3)c3ccccc3n2)c1`, the call was inactive.

Consider `CC(Nc1nc(-c2cccnc2)nc2ccccc12)c1ccc(F)cc1` (stereo not given), for which the call was inactive.

For `Cc1nnc2c3ccccc3c(-c3cccs3)nn12`, the molecule was classed as inactive.

With `CCN(CC)CCCNC(=O)c1cc2c(=O)n(C)c3ccccc3c2n1C`, the call was inactive.

Take `CCCn1c2ccccc2c2cn[nH]c(=O)c21`: the molecule was classed as inactive.

On to `O=C(NCCc1ccccc1)C1CCN(S(=O)(=O)c2ccc(Br)s2)CC1`, for which the call was inactive.

Turning to `N#Cc1nc(-c2ccccc2Cl)oc1NCC1CCCO1` (stereo not given), the molecule was called inactive.

Consider `COc1ccc(C(=O)N2CCN(c3c(C)cccc3C)CC2)cc1OC`, for which the call was inactive.

Regarding `C=CCNC(=S)Nc1ccc2cn[nH]c2c1`, the outcome was inactive.

Turning to `Cc1ccc(CCNC(=O)C2CCN(S(=O)(=O)c3cccc4nonc34)CC2)cc1`, the call was inactive.

In the case of `CCN(CC)c1ccc(NC(=O)CCc2nnc3ccc(N4CCCCC4)nn23)c(C)c1`, the molecule was classed as inactive.

For the molecule `NS(=O)(=O)c1ccc(-c2ccc(/C=C3\SC(=O)NC3=O)o2)cc1`, the molecule was classed as inactive.

`Cc1ccc(C(=O)c2coc3ccc(OCC(=O)O)cc23)cc1`: the molecule was classed as inactive.

`Cc1c(O)ccc2c(CN(C)Cc3ccccc3)cc(=O)oc12`: the result was inactive.

With `Cc1cccc(C)c1OCCOC(=O)c1n[nH]c2ccccc12`, the result was inactive.

For `CCOCCOc1nc2c(c(=O)n(C)c(=O)n2C)n1Cc1ccc(C)cc1`, the outcome was inactive.

On to `O=C(O)CSc1ncnc2scc(-c3ccccc3)c12`, for which the outcome was inactive.

`Cc1ccc(-c2csc3ncnc(SCC(=O)O)c23)cc1`: the molecule was called inactive.

In the case of `O=C1C(Cl)=C(N2CCC(C(=O)O)CC2)C(=O)c2ccccc21`, the molecule was classed as inactive.

On to `COc1ccc(-c2nc(N)ncc2-c2ccccc2OC)c(O)c1`, for which the result was inactive.

As to `CCc1cc(-c2[nH]ncc2-c2ccc3c(c2)OCO3)c(O)cc1O`, the call was inactive.

With `CCCCCCCCN1[C@@H](CC(=O)OC)c2cc(C(F)(F)F)ccc2S1(=O)=O`, the call was inactive.

`O=C(Nc1cccc(-c2nn[nH]n2)c1)c1csc2c1CCCC2`: the molecule was classed as inactive.

Consider `CCc1ccc(C(=O)Nc2cccc(-c3nn[nH]n3)c2)s1`, for which the molecule was classed as inactive.

As for `C/C(=N/NC(=O)c1ccc(Br)s1)c1cccnc1`, the outcome was inactive.

Turning to `Cc1cccc(NC(=S)NNC(=O)c2csc3c2CCC(C)C3)c1` (stereo not given), the call was inactive.

As to `C/C(=C/c1oc2ccc(O)cc2c1[N+](=O)[O-])N(C)C`, the molecule was classed as inactive.

With `CCC(C)[C@H]1CNCCN1CCc1cccc2ccccc12` (stereo not given in full), the molecule was called inactive.

Turning to `Cc1cccc(NC(=O)C2NC(=O)CC2c2ccccc2)c1C` (stereo not given), the result was inactive.

Regarding `COc1ccc(-n2nc(C)cc2Nc2ccccc2C(=O)O)cc1`, the molecule was classed as inactive.

For the molecule `CCOC(=O)c1nnc(-c2ccc(C)cc2)nc1Sc1ccc(Cl)cc1`, the call was inactive.

Regarding `O=C(O)c1[nH]c2ccc([N+](=O)[O-])cc2c1-c1ccccc1`, the result was inactive.

Turning to `COCCNc1cc(C)nc2c(-c3ccccc3OC)c(C)nn12`, the outcome was inactive.

For `CC(=O)Nc1cccc(C(=O)OCC(=O)c2ccc3c(c2)OCO3)c1`, the molecule was called inactive.

For `Cc1c(Br)c(=O)oc2c(Br)c(O)ccc12`, the call was inactive.

For the molecule `Oc1ccc(-c2csc(Nc3cccnc3)n2)cc1`, the result was inactive.

Regarding `Clc1cccc(Cc2nn[nH]n2)c1`, the call was inactive.

Regarding `CCOCCCNC(=O)/C(C#N)=C/c1cc(Br)c(O)c(Br)c1`, the molecule was classed as inactive.

Regarding `N#Cc1c(N)nc2c3c(sc(=N)c2c1N)NC(=O)CC3c1c(F)cccc1Cl` (stereo not given), the call was inactive.

On to `COc1ccc2c(C#CCCO)c(-c3ccc(S(C)(=O)=O)cc3)sc2c1`, for which the molecule was classed as inactive.

Consider `O=C(CSc1nc(-c2ccco2)cc(C(F)(F)F)n1)NCCCn1ccnc1`, for which the call was inactive.

In the case of `Nc1ccc(-c2ccc(C(=O)O)s2)cn1`, the outcome was inactive.

As for `CSc1nc(SCC(N)=O)c2c3c(sc2n1)CN(C)CC3`, the call was inactive.

On to `COc1ccc(C(=O)N(Cc2nc(-c3ccc(C)cc3)no2)C(C)C)cc1OC`, for which the molecule was classed as inactive.

As to `CCc1n[nH]c(=S)n1/N=C/c1c[nH]c2ccc(Br)cc12`, the call was inactive.

Regarding `COc1cccc(-c2nnc3sc(C4CCCCC4)nn23)c1`, the molecule was classed as inactive.

As to `O=c1nc2n(c3sc4c(c13)CCCC4)C(CBr)CS2` (stereo not given), the result was inactive.

Turning to `Oc1cc(-c2ccncc2)cc2cccnc12`, the molecule was called inactive.

For the molecule `Cc1ccccc1C(=O)NNC(=O)CCCCC(=O)NNC(=O)c1ccccc1C`, the outcome was inactive.

As to `O=c1cc(-c2ccccc2)c2c(O)cc(O)cc2o1`, the outcome was inactive.

Turning to `Cc1ccc(-c2cc(O)cc3sc(=O)oc23)cc1C`, the molecule was classed as inactive.

For `CC(=O)Nc1nc(-c2ccc3c(c2)OCO3)cs1`, the outcome was inactive.

Consider `O=C1C=C(c2ccc3c(c2)OCO3)CCC1`, for which the result was inactive.

In the case of `CCCN1CCN(c2ncnc3scc(C4COc5ccccc5O4)c23)CC1` (stereo not given), the molecule was classed as inactive.
